LEDGF integ inh – blockers of LEDGF/p75-dependent integrase strand transfer – biochemical, TR-FRET, high throughput, primary screen. HIV-1 integrase (with human LEDGF/p75). TR-FRET IN-LEDGF/p75 DNA integration, Eu/Cy5. inhibition, % at 3.7 µM. 370,000 tested, 0.64% active;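 active = inhibition above the screen-wide mean plus 3 SD, cut at about 13% in these data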;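 also: signal is the Cy5 over europium emission ratio at 671 and 618 nm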
PRMT1 inh – PRMT1 methyltransferase inhibitors, primary screen, biochemical, fluorescence polarization | Protein arginine N-methyltransferase 1 (Homo sapiens), Q99873 | recombinant PRMT1, activity-based probe fluorescence polarization | inhibition, % at 2.79 µM | 370,000 tested, 1.3% active;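 active = inhibition above about 21% made by adding two undisclosed values, limit read from the data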
UHRF1 MBD2 ctr – UHRF1 methylated DNA binding inhibitors, primary screen, counter-screen for MBD2 inhibitor project, biochemical, TR-FRET, human UHRF1, single concentration; AID 687016, 2013; UHRF1 binding to methylated oligo; inhibition, % at 4.4 µM; 370,000 tested, 0.75% active; E3 ubiquitin-protein ligase UHRF1 (Homo sapiens), Q96T88; in the data active = inhibition above about 21%;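 also: UHRF1 SRA domain binding a hemimethylated CpG hairpin DNA probe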
Target sequence (Q96T88 whole entry, looked up, the tested form may be a part): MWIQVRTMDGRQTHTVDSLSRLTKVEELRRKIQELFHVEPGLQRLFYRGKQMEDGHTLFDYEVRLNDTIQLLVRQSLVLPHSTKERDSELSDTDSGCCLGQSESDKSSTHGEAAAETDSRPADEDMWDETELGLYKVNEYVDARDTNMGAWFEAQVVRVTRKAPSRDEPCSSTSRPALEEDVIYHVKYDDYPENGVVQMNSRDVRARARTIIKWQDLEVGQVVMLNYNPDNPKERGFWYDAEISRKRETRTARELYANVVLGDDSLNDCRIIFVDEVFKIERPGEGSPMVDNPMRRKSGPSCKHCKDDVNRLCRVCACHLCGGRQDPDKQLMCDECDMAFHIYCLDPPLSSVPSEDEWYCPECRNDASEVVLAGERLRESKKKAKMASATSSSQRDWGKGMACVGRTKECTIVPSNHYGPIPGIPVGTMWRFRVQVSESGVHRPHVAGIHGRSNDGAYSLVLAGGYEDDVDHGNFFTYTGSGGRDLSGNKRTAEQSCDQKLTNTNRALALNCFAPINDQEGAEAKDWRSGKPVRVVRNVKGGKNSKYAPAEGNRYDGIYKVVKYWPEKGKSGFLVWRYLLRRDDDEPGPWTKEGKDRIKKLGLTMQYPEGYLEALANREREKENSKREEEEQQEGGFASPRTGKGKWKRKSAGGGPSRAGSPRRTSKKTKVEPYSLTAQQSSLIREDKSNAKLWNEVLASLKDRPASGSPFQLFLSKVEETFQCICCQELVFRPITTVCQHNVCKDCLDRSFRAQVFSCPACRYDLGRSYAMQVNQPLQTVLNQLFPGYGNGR
MBD2 inh – inhibitors of MBD2 binding to methylated DNA, primary screen, biochemical, TR-FRET, DNA-binding domain, human; Methyl-CpG-binding domain protein 2 (Homo sapiens), Q9UBB5; MBD2 binding to methylated oligonucleotide; inhibition, % at 4.4 µM; 370,000 tested, 0.31% active; in the data active = inhibition above about 13%
PRMT1 confirm – PRMT1 methyltransferase inhibitors, confirmation, biochemical, fluorescence polarization, triplicate | AID 687036, 2013 | inhibition, % at 2.79 µM | recombinant His-PRMT1, activity-based probe fluorescence polarization | 3,300 tested, 42% active | shares compounds with PRMT1 inh;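 active = mean inhibition across replicates above the hit cutoff derived for the earlier primary screen, cut at about 22% in these data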
A number is an active result; - = inactive; . = no result given. Sampled rows, rich in hits. Any-hit rate of the full collection: about 2.5%.

SMILES	LEDGF integ inh	PRMT1 inh	UHRF1 MBD2 ctr	MBD2 inh	PRMT1 confirm
CC(=O)Nc1cccc(C(=O)N2CCN(S(=O)(=O)Cc3ccccc3)CC2)c1	-	-	-	-	.
NC1=C(Cl)C(=O)c2ccccc2C1=O	-	-	-	-	.
CS/C(=C/[N+](=O)[O-])Nc1cccc2c1C(C)CC2(C)C (stereo not given)	-	-	-	-	.
CCN(CC)C(=O)CSc1nnc(-c2c[nH]c3ccccc23)o1	-	-	-	-	.
O=C(O)c1ccccc1NS(=O)(=O)c1ccc(NN=Cc2cccc(Cl)c2)c([N+](=O)[O-])c1	-	-	-	-	.
CC(C)CC1(C)NC(=O)N(CC(=O)N2C(C)CCCC2C)C1=O (stereo not given)	-	-	-	-	.
S=c1[nH]nc(COc2ccc(Cl)cc2)n1-c1ccc(Cl)cc1	-	28	-	-	-
O=C(Cc1c(Cl)cccc1Cl)N1CCN(S(=O)(=O)c2cccs2)CC1	-	-	-	-	.
COc1ccc(S[C@]2(C(=O)N3CCN(C(C)=O)CC3)CC(=O)N(S(=O)(=O)c3ccc(F)cc3)[C@@H]2c2ccc(OC)cc2)cc1	-	43	-	-	37
CCCN1C(=O)/C(=c2\sc3nc(=O)c(Cc4ccc(C)cc4)nn3c2=O)c2ccccc21	-	-	-	-	.
CC(C)C[C@@H](COCc1ccc(Cl)cc1)N1CCN(C(=O)c2ccc(C(F)(F)F)cc2)CCC1=O	-	-	-	-	.
O=C(/C=C\c1ccco1)NC(=S)Nc1ccccc1O	-	-	-	-	.
O=C(CCl)N1c2ccccc2Oc2ccc3ccccc3c21	-	60	-	-	40
Cc1noc(C)c1COc1ccccc1C(=O)NCCc1ccc(S(N)(=O)=O)cc1	-	-	-	-	.
CCc1cc2c(nc1CC)CCCN2S(=O)(=O)c1ccc(C#N)cc1	-	59	-	-	52
Cc1ccc(N2C(=O)CC(Sc3ccccc3C(=O)O)C2=O)cc1 (stereo not given)	-	86	-	-	24
CC[n+]1c(C)sc2c3ccsc3ccc21	-	38	-	-	64
O=C1C=CC(=O)N1c1cccc(-c2ccccc2)c1	-	91	-	-	94
CCOC(=O)N(C)C[C@H]1OCc2cnnn2CCCC(=O)N([C@@H](C)CO)C[C@@H]1C	-	-	-	-	.
Nc1ccc(-n2cc(-c3ccccc3)[nH]c2=S)cc1	-	45.0	-	-	-
Cc1ccccc1S(=O)(=O)NC(=O)C1(C)CCN1C(=O)c1c(C)noc1C (stereo not given)	-	-	-	-	.
COc1ccc(C(C(=O)NC(C)(C)C)n2c(=O)c(-c3ccco3)nc3ccccc32)cc1 (stereo not given)	-	31	-	-	-
C=CCn1c(=S)[nH]c2scc(-c3ccc(C)o3)c2c1=O	-	28	-	-	-
COc1cc(/C=N/n2cc(-c3ccccc3)[nH]c2=S)cc(OC)c1O	-	47.3	-	-	27.0
CCCn1c(N)c(NCCN2CCOCC2)c(=O)[nH]c1=O	-	-	-	-	.
SMILES	LEDGF integ inh	PRMT1 inh	UHRF1 MBD2 ctr	MBD2 inh	PRMT1 confirm
CCOC1=C2CN(S(=O)(=O)c3ccc(C)cc3)C(c3ccccc3)CC2N(S(=O)(=O)c2ccccc2Cl)C(c2ccccc2)C1 (stereo not given)	-	-	-	-	.
COc1ccc(S[C@]2(C(=O)N3CCN(C(C)=O)CC3)CC(=O)N(C(=O)CCc3ccccc3)[C@@H]2c2ccc(OC)cc2)cc1	-	-	-	-	.
CCc1c(C(=O)Nc2ccccc2)c(C)[nH]c(=S)c1C#N	-	42.7	-	-	87.9
O=C(CN1CCOCC1)Nc1ccc2c(c1)OCCO2	-	-	-	-	.
COC(=O)c1sc(NC(=O)c2cc(-c3ccccc3)nc3ccccc23)c(C#N)c1C	-	37	-	-	63
O=C1C=C(NNC(=O)c2ccncc2)CC(c2ccccc2)C1 (stereo not given)	-	63	-	-	-
Cc1ccc(N2C(=O)CC(Sc3ccccc3C(=O)O)C2=O)cc1C (stereo not given)	-	62	-	-	-
Cc1cc(C)n2nc(N)c(N=Nc3cccc(Cl)c3)c2n1	-	58	-	-	-
CC(=O)Nc1c(O)c2ccccc2[nH]c1=O	-	36.2	-	-	-
CCCS(=O)(=O)NC(=O)C1(C)CCN(C(=O)c2cccnc2Oc2ccccc2)C1 (stereo not given)	-	-	-	-	.
CC(C)(C)c1nnc(NC(=S)Nc2ccccc2)s1	-	-	-	-	.
Cc1ccc(S(=O)(=O)N2CCC[C@H]2C(=O)OCC(=O)N2CCc3ccccc32)cc1	-	-	-	-	.
O=S(=O)(NCc1nc2ccccc2[nH]1)c1ccccc1	-	-	-	-	.
O=C(O)CN1C(=O)/C(=C/C=C/c2ccccc2)SC1=S	-	-	-	-	.
COc1ccc(C2SCCN2C(=S)Nc2cccc(Cl)c2)cc1 (stereo not given)	-	79.7	-	-	-
CCOC(=O)c1sc2nc(-c3ccco3)c3c(c2c1N)CC(C)(C)OC3	41.7	41.4	-	-	43.2
CC(C)C1Cc2c(sc(NC(=S)NC(=O)c3ccccc3)c2C#N)CO1 (stereo not given)	-	-	-	-	.
CC(C)c1ccc(CCNC(=O)CSC(=S)N2CCCC2)cc1	-	32	-	-	-
Cc1ccc(-c2csc(NC(=O)c3cccc(C)c3)c2C(=O)O)cc1	-	-	-	-	.
Cn1cnc([N+](=O)[O-])c1S(=O)(=O)Oc1ccc(Cl)cc1	-	31	-	-	23
Cc1cccc2sc(NNC(=O)c3ccc4c(c3)OCCO4)nc12	-	28.5	-	-	-
O=C(NC1CCCCN(Cc2ccc(OC(F)(F)F)cc2)C1=O)c1cccc(F)c1 (stereo not given)	-	-	-	-	.
O=C(O)c1cccc(Nc2cc(Cl)c3nonc3c2[N+](=O)[O-])c1	-	54	-	-	49
COC(=O)[C@]12C[C@H](CC(=O)N3CCC(c4ccccc4)CC3)C(=O)N(CCC3=CCCCC3)C1=C[C@H](C(C)(C)C)O[C@@H]2C	-	-	-	-	.
CC1(C)Cc2c(c(N3CCOCC3)nc3sc(C(N)=O)c(N)c23)CO1	-	37.4	-	-	-
CNc1cncc(-c2cccc(OC)c2F)n1	-	-	-	-	.

Screening data deposited in PubChem by The Scripps Research Institute Molecular Screening Center.
